Laboratory results published in PubChem BioAssay (NCI).
The panel holds about 79,000 compounds, 15% with a hit somewhere; the sample as a whole holds those more often. Activity calls are given as the source filed them. Cut-off read from the data, not from the text of the source: active = growth inhibition above about 70%; inactive = the rest.

Assays:
[1] = NCI Yeast Anticancer Drug Screen. Data for the rad50 strain (AID 155);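 note: 0% = growth of vehicle-only cultures of the same strain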; conditions: S. cerevisiae rad50 strain growth inhibition, stronger effect = higher value
How it was run: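 Cells are treated with compound, grown, and their growth is then scored against vehicle-only cultures of the same repair-deficient yeast strain.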

[2] = NCI Yeast Anticancer Drug Screen. Data for the mec2-1 strain (AID 157); conditions: S. cerevisiae mec2-1 strain, stronger effect = higher value
How it was run: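 Growth inhibition is read against vehicle-treated controls after compound exposure of the mec2-1 yeast strain, which is defective in DNA damage repair or cell cycle control.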

[3] = NCI Yeast Anticancer Drug Screen. Data for the sgs1 mgt1 strain (AID 161);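 note: 0% = growth of cultures given vehicle only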; conditions: S. cerevisiae sgs1 mgt1 strain, stronger effect = higher value
How it was run: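 This yeast growth screen uses a strain with defined DNA-repair lesions; compound-treated growth is compared with vehicle-treated growth.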

[4] = NCI Yeast Anticancer Drug Screen. Data for the cln2 rad14 strain (AID 165);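 note: 0% = growth equal to vehicle treated cultures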; conditions: S. cerevisiae cln2 rad14 strain, stronger effect = higher value
How it was run: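 Growth inhibition, relative to vehicle-treated controls, is the read-out. The test organism is a yeast strain with defined genetic alterations, cln2 rad14.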

[5] = NCI Yeast Anticancer Drug Screen. Data for the bub3 strain (AID 167); conditions: S. cerevisiae bub3 mutant strain, stronger effect = higher value
How it was run: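 Part of a panel of yeast mutants defective in DNA damage repair or cell cycle regulation. Each strain is grown with compound, and inhibition is calculated relative to solvent-treated cultures.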

[6] = NCI Yeast Anticancer Drug Screen. Data for the mlh1 rad18 strain (AID 175); conditions: S. cerevisiae mlh1 rad18 strain growth inhibition, stronger effect = higher value
How it was run: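 Cells of a genetically altered yeast strain, deficient in DNA damage repair, were treated with compound. Their growth was then compared with that of vehicle-treated cultures to give inhibition.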

[7] = at 5.0 µM (retest, dose inferred, filed as 0.5)
[8] = at 50.0 µM (retest, dose inferred, filed as 5.0)

Measured: growth inhibition

Cc1cc([N+](=O)[O-])cc(Cl)c1O
inactive: [1]; [7] -21% | [1]; [8] 51% | [2]; [7] -6% | [3]; [7] -4% | [4]; [7] 7% | [4]; [8] 69% | [5]; [7] -21% | [5]; [8] 66% | [6]; [7] -58% | [6]; [8] 64%
active: [1]; at 50.0 µM 79.1% | [2]; [8] 79% | [2]; at 50.0 µM 88.3% | [3]; [8] 87% | [3]; at 50.0 µM 88% | [4]; at 50.0 µM 85.2% | [5]; at 50.0 µM 82.3% | [6]; at 50.0 µM 80%

Cn1cc(NC(=O)c2cc(NC(=O)CCCCCCCCC(=O)Nc3cc(C(=O)Nc4cc(C(=O)NCCC(N)N)n(C)c4)n(C)c3)cn2C)cc1C(=O)NCCC(=N)N
active: [1]; [7] 83% | [1]; [8] 98% | [1]; at 50.0 µM 89.8% | [2]; [7] 87% | [2]; [8] 98% | [2]; at 50.0 µM 90.8% | [3]; [7] 80% | [3]; [8] 99% | [3]; at 50.0 µM 91.5% | [4]; [8] 95% | [4]; at 50.0 µM 88% | [5]; [7] 86% | [5]; [8] 98% | [5]; at 50.0 µM 91.5% | [6]; [7] 88% | [6]; [8] 97% | [6]; at 50.0 µM 90%
inactive: [4]; [7] 45%

COc1ccc(C2C3=C(CCC(CN(C)C)C3=O)OC3=C2C(=O)C(CN(C)C)CC3)cc1 (configuration not stated)
inactive: [1]; [7] -17% | [1]; [8] -7% | [1]; at 50.0 µM -35.5% | [2]; [7] -3% | [2]; [8] -1% | [2]; at 50.0 µM 4.1% | [3]; [7] -20% | [3]; [8] -5% | [3]; at 50.0 µM -20.6% | [4]; [7] -1% | [4]; [8] 1% | [4]; at 50.0 µM 44.7% | [5]; [7] -17% | [5]; [8] -17% | [5]; at 50.0 µM -3.5% | [6]; [7] -13% | [6]; [8] -7% | [6]; at 50.0 µM 21.1%

Clc1cc(Cl)c(NN=C(c2ccccc2)c2ccccc2)c(Cl)c1
inactive: [1]; [7] 37% | [2]; [7] 39% | [3]; [7] 57% | [4]; [7] 43% | [5]; at 50.0 µM 58.5%
active: [1]; [8] 97% | [1]; at 50.0 µM 99.5% | [2]; [8] 97% | [2]; at 50.0 µM 99.2% | [3]; [8] 98% | [3]; at 50.0 µM 99.7% | [4]; [8] 97% | [4]; at 50.0 µM 99.4% | [5]; [7] 87% | [5]; [8] 98% | [6]; [7] 72% | [6]; [8] 98% | [6]; at 50.0 µM 99.5%

Cc1ccc(N=NC(C(=O)c2ccccc2)C(=O)c2ccccc2)cc1
inactive: [1]; [7] 7% | [2]; [7] -3% | [3]; [7] 14% | [4]; [7] 7% | [5]; [7] -3% | [6]; [7] -2%
active: [1]; [8] 94% | [1]; at 50.0 µM 93% | [2]; [8] 97% | [2]; at 50.0 µM 93.3% | [3]; [8] 92% | [3]; at 50.0 µM 91.3% | [4]; [8] 94% | [4]; at 50.0 µM 87.9% | [5]; [8] 95% | [5]; at 50.0 µM 93.1% | [6]; [8] 95% | [6]; at 50.0 µM 92.5%

CCOC(=O)[C@]12CCC[C@@]1(O)NC(=O)c1cnccc12
inactive: [1]; [7] 33% | [2]; [7] 13% | [3]; [7] 15% | [4]; [7] -1% | [4]; [8] 7% | [5]; [7] -2% | [5]; [8] 9% | [6]; [7] 0%
active: [1]; [8] 99% | [1]; at 50.0 µM 97.3% | [2]; [8] 99% | [2]; at 50.0 µM 97.7% | [3]; [8] 98% | [3]; at 50.0 µM 97.4% | [4]; at 50.0 µM 91.2% | [5]; at 50.0 µM 96.9% | [6]; [8] 97% | [6]; at 50.0 µM 97.3%

CCCCNCCCCCCCCCCCl
inactive: [1]; [7] 47% | [2]; [7] 65% | [4]; [7] 60% | [4]; at 50.0 µM 64.8% | [5]; [7] 56%
active: [1]; [8] 98% | [1]; at 50.0 µM 99% | [2]; [8] 99% | [2]; at 50.0 µM 96.5% | [3]; [7] 79% | [3]; [8] 99% | [3]; at 50.0 µM 98.8% | [4]; [8] 98% | [5]; [8] 99% | [5]; at 50.0 µM 97.2% | [6]; [7] 84% | [6]; [8] 99% | [6]; at 50.0 µM 98%

CCC[CH2][Sn]([CH2]CCC)([O]C(=O)c1cccc(F)c1)[O]C(=O)c1cccc(F)c1
active: [3]; at 50.0 µM 73.2%
inactive: [1]; [7] 26% | [1]; [8] 26% | [1]; at 50.0 µM 51.5% | [2]; [7] -2% | [2]; [8] -2% | [2]; at 50.0 µM 33.5% | [3]; [7] -1% | [3]; [8] -1% | [4]; [7] 10% | [4]; [8] 10% | [4]; at 50.0 µM 14.9% | [5]; [7] -2% | [5]; [8] -2% | [5]; at 50.0 µM 49.9% | [6]; [7] -1% | [6]; [8] -1% | [6]; at 50.0 µM 53%

CC(=O)OC1CCC23COC(CC(C)C2C)C3(Br)C1 (configuration not stated)
inactive: [1]; [7] -5% | [1]; [8] 12% | [1]; at 50.0 µM -19.5% | [2]; [7] 13% | [2]; [8] 8% | [2]; at 50.0 µM 4.2% | [3]; [7] 2% | [3]; [8] 8% | [3]; at 50.0 µM 1.4% | [4]; [7] -2% | [4]; [8] -5% | [4]; at 50.0 µM 52.3% | [5]; [7] 6% | [5]; [8] 1% | [5]; at 50.0 µM -4.55% | [6]; [7] 3% | [6]; [8] -4% | [6]; at 50.0 µM 1.7%
